# Screens (PubChem BioAssay)
# HTT-AS promoter: activators of huntingtin-antisense promoter activity. HEK293 HTT-AS promoter firefly luciferase reporter, 24 h; response scale: percent change from vehicle, -100% = no light. Potency, µM (highest dose often 57.5 µM), for inactives: at the top dose activity change, positive = activation, most hits filed as activators. hit rate 0.24% among 48,000; further: potency means the concentration at half of the fitted maximal effect; nearly all actives have a fitted effect of over 55% in size
#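 HEK293 cells carrying firefly luciferase reporters were seeded at 2,500 per well in Opti-MEM and cultured for 24 h. They were then treated with compounds at up to 57.5 uM final for 24 h at 37 degrees C before Dual-Glo luminescence readout.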
# SKOV3 invasion: blocks SKOV3ip1 adhesion and invasion in omental model; SKOV3ip1-GFP adhesion/invasion on 3D omental model, fluorescence; hit rate 0.1% among 46,000; Potency, µM (series often up to 45.8 µM), inactives show at the highest dose activity change, negative = inhibition, most hits filed as inhibitors; AID 1963576;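 further: potency means the concentration at half of the fitted maximal effect; plate controls were DMSO wells for no effect and tomatine positive control wells for full effect; nearly all actives have a fitted effect of over 65% in size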
#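 A 3D layer of primary human omental fibroblasts, mesothelial cells, fibronectin and collagen I, grown 48 hr, received SKOV3ip1-GFP cells in serum-free medium plus compounds at 0.36-46 umol/L. After 2 hr RT and 16 hr 37 C, fixed adherent GFP cells were counted; normalized to DMSO and tomatine.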
# NTMT1 inh: NTMT1 methyltransferase inhibition; Q9BV86; NTMT1 MTase-Glo SAH luminescence, purified enzyme; Potency, µM (series often up to 114 µM), without a hit: top-dose activity change, negative = inhibition, usual class: inhibitors; hit rate 2.5% among 59,000; AID 1645870;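 further: potency means the concentration at half of the fitted maximal effect; plate controls were DMSO vehicle for no effect and no enzyme for full effect; nearly all actives have a fitted effect of over 65% in size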
# Target sequence (Q9BV86 whole entry, looked up): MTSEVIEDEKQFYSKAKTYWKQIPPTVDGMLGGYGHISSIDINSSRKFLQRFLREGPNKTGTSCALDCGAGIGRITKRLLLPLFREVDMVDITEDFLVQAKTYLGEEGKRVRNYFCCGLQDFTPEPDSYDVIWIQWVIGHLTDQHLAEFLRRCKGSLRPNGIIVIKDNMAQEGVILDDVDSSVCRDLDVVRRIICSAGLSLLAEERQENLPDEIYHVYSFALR
# TSG101-PTAP inh: inhibitors of HIV-1 PTAP binding to human TSG101, validation; AID 1347069; Fluorescence polarization, FITC-PTAP peptide/Tsg101, 20 min; 44,000 tested, under 10 active; Potency, µM (doses to about 115 µM), most hits filed as inhibitors; Q99816; further: potency means the concentration at half of the fitted maximal effect; 0% is about no effect
#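 Fluorescence polarization: Tsg101 binding domain (10 uM final) in 10 mM HEPES pH 7.5, 0.15 M NaCl, 0.01% Tween 20, 3 mM EDTA, 0.1 mM TCEP; compounds pinned; FITC-PTAP peptide 50 nM final; 20 min, r.t.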
# HTT prom inh: inhibits huntingtin promoter activity | HEK293 HTT promoter firefly luciferase reporter, 24 h | Potency, µM (series often up to 57.5 µM), for the others: at the top dose activity change, negative = inhibition, actives largely listed as inhibitors | hit rate 0.93% among 48,000; further: potency means the concentration at half of the fitted maximal effect; nearly all actives have a fitted effect of over 50% in size
#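 Quantitative HTS used concentration series of up to 57.5 uM final on HEK293 luciferase reporter cells, 24 h at 37 degrees C. Readout was Dual-Glo firefly luminescence.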
# GALK inh: inhibitors of human galactokinase (GALK). 44,000 tested, under 10 active. P51570. AID 1347072. recombinant GALK, Kinase-Glo ATP luminescence, 1 h. Potency, µM (series often up to 57.5 µM), inactives show at the top dose activity, negative = inhibition, most hits filed as inhibitors;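 further: plate controls were full GALK reaction for no effect and reaction lacking GALK for full effect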
# Target sequence (P51570 whole entry, looked up): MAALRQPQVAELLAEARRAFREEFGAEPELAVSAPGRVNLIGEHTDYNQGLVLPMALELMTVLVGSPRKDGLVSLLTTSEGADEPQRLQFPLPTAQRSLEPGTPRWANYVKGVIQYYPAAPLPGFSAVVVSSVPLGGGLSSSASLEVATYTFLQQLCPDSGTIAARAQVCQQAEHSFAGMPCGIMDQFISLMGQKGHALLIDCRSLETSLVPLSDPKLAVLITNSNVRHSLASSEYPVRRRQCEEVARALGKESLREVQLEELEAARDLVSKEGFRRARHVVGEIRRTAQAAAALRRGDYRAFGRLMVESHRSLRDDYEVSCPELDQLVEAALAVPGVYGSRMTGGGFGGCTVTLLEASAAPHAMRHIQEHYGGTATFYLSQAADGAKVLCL
#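 Luminescent ATP-depletion readout (Kinase-Glo Plus) after 1 h room-temperature incubation of human GALK (5 nM) with galactose 100 µM and ATP 35 µM, pH 8.0 HEPES/Mg2+ buffer; compounds tested in qHTS format.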
# An asterisk follows results filed as active; i = inactive; u = inconclusive; x = no result given; ! = not confirmed by another sample; [ ] = remark or other dose. Hits are enriched below; roughly 2.5% of the tested compounds scored in any of these assays. The call rests on the fitted dose curve; in most records, active means well fitted curve in the direction sought with a large enough effect; inconclusive means small, poorly fitted or top-dose-only effect, or another doubt; inactive means no such curve, though single readings can be large; an effect the other way counts as inactive or inconclusive.
SMILES,HTT-AS promoter,SKOV3 invasion,NTMT1 inh,TSG101-PTAP inh,HTT prom inh,GALK inh
Nc1cccc2c1CN([C@H]1CCC(=O)NC1=O)C2=O,x,x,12%,x,x,x
COc1cc(C(=O)Nc2ccccc2OCc2cc(=O)n3cc(C)sc3n2)cc(OC)c1OC,-4%,i,89µM*,i,-10%,6%
N#C[C@@H]1C[C@H](F)CN1C(=O)CNC1[C@H]2CN(C(=O)c3ccc(F)cc3)C[C@@H]12 (some centres not stated),x,x,-2%[57.5 µM],x,x,x
Cc1cc(=O)oc2c(C=O)c(O)ccc12,x,x,9%[57.5 µM],x,x,x
COc1ccc(NC(=O)c2noc3c2CSc2ccccc2-3)cc1Cl,7%,-23%,4%,i,3%,-10%
CCOc1ccc(CNS(=O)(=O)c2ccc(-c3coc(C)n3)cc2)cc1OC,-37%,-3%,-2%,i,25µM*,-6%
O=C1NC(=O)C(c2ccccc2[N+](=O)[O-])=C1Nc1ccc(O)c(Cl)c1,-28%,6%,45µM*!,x,-18%,x
CCS(=O)(=O)c1cccc(C(=O)N2CCN(c3nc4c(C)ccc(Cl)c4s3)CC2)c1,-48%,i,4%,i,11µM*,-4%
N#Cc1cccc(S(=O)(=O)Nc2cnccc2C(=O)Nc2nc(-c3ccccc3)cs2)c1,x,x,22%,x,x,x
O=C1CCCC2=C1C(c1[nH]ncc1Cl)NC(=NCc1ccco1)N2 (configuration not stated),x,x,1%,x,x,x
CSc1ccc(/C=C/c2nc3ccccc3n2S(=O)(=O)c2cccc(Cl)c2)cc1,-70%,u,6.3µM*,i,u,13%
Cc1cc(C)c(NC(=O)CSc2nccn2Cc2ccco2)c(C)c1,5µM*,4%,5%,i,44%,2%
C/C=C/C=C/C=C/C(=O)O[C@@H]1C=C(CO)C(O)(C(=O)O)[C@@]2(C)CCCC(C)(C)[C@H]12 (some centres not stated),x,x,-3%[29.8 µM],x,x,x
CC(=O)[C@@H]1CC[C@]2(C(=O)O)CC[C@]3(C)C(CCC4[C@@]5(C)CC[C@H](O)C(C)(C)C5CC[C@]43C)C12 (some centres not stated),x,x,0%[29.8 µM],x,x,x
CCCC(N[C@@H](C)C(=O)N1[C@H](C(=O)O)C[C@@H]2CCCC[C@@H]21)C(=O)OCC (some centres not stated),x,x,6%[57.5 µM],x,x,x
C=CC(=O)N1CCC(C2CCNc3c(C(N)=O)c(-c4ccc(Oc5ccccc5)cc4)nn32)CC1 (configuration not stated),x,x,-4%,x,x,x
Nc1c(-c2ccncc2)cc[nH]c1=O,x,x,79µM*,x,x,x
COc1cc(C(=O)NC(c2ccc(Cl)cc2)c2cc(Cl)c3cccnc3c2O)cc(OC)c1OC (configuration not stated),-61%,u,5%,i,5µM*,-5%
COc1cc2ncnc(Nc3cccc(Br)c3)c2cc1OC,-34%,-17%,16µM*,x,-21%,x
Cc1nc2c(c(C)nn2-c2ccccc2)c(C)c1CCC(=O)NCCc1ccccc1,-7%,0%,8%,i,-1%,-3%
Cc1nc(-c2ccc(Cl)cc2)sc1CCNC(=O)Cc1ccc(F)cc1,-38%,-28%,-1%,i,32µM*,1%
CC1=C2C(=O)C=C(CO)C2C2OC(=O)C(CS(=O)(=O)O)C2C(OC(=O)Cc2ccc(O)cc2)C1 (configuration not stated),x,x,-13%[29.8 µM],x,x,x
CSc1ccc(CCNC(=O)CCc2c(C)nc3cc(-c4ccccc4)nn3c2C)cc1,-68%,-4%,0%,i,2µM*,1%
COc1ccc(-c2nc(CSCC(=O)N3CCN(c4ccc(F)cc4)CC3)c(C)o2)cc1,-51%,i,10%,i,13µM*,-1%
O=C(Nc1cc(-c2nc3ccccc3o2)ccc1Cl)c1cccc2c(Cl)cccc12,u,9%,u,i,8%,-15%
SMILES,HTT-AS promoter,SKOV3 invasion,NTMT1 inh,TSG101-PTAP inh,HTT prom inh,GALK inh
Cc1ccc(F)cc1C(=O)Nc1ccc(C(=O)N2Cc3cccn3Cc3ccccc32)c(Cl)c1,x,x,4%[57.5 µM],x,x,x
Cc1c(C(=O)N(C)c2cccc(C(F)(F)F)c2)sc2nc3n(c(=O)c12)CCCCC3,-26%,2%,-8%,45µM*,u,4%
O=C(C1CCC(CNS(=O)(=O)c2cccs2)CC1)N1CCN(c2ccc(Cl)cc2)CC1 (configuration not stated),-76%,-18%,10%,i,4µM*,1%
O=C(Nc1cc(Cl)cc2c1[nH]c1cnccc12)c1cccnc1,-41%,-1%,18µM*!,x,1%,x
CCc1cc(CC[C@]2(C3CCCC3)CC(O)=C(Cc3nc4nc(C)cc(C)n4n3)C(=O)O2)cc(CC)n1,x,x,5%[57.5 µM],x,x,x
CN(C)CCCOc1ccc(-c2ccc3ncc4c(c3c2)n(C2CCOCC2)c(=O)n4C)cn1,x,x,0%[57.5 µM],x,x,x
Cc1c(C)n(Cc2ccc(-c3ccccc3C(=O)O)cc2)c2ccc(C(=O)N[C@@H](C)c3ccc([N+](=O)[O-])cc3)cc12,-28%,3%,32µM*!,x,-33%,x
CCN1C(=O)c2ccccc2Sc2ccc(NC(=O)Nc3cc(C)cc(C)c3)cc21,-46%,u,5%,i,20µM*,2%
CC(=O)O[C@H]1CC[C@]2(C)[C@H]3CC[C@]4(C)Oc5oc(C)cc(=O)c5C[C@H]4[C@]3(C)CC[C@H]2C1(C)C,x,x,8%[29.8 µM],x,x,x
C[C@@H](Oc1cc(-n2cnc3ccc(CN4CCN(C)CC4)cc32)sc1C(N)=O)c1ccccc1C(F)(F)F,-45%,1%,8.9µM*,x,u,x
CCOC(=O)c1ccc(Nc2nc3nonc3nc2Nc2cccc(C)c2C)cc1,-87%,u,9%,i,2.2µM*,-2%
Cc1cccc(-c2noc(-c3ccc(N4CCN(C)CC4)c([N+](=O)[O-])c3)n2)c1,-73%,9%,-9%,i,1.4µM*,2%
N#CCC(C1CCCC1)n1cc(-c2ncnc3[nH]ccc23)cn1 (configuration not stated),x,x,18%[57.5 µM],x,x,x
COc1cc2c(Nc3ccc(Cl)c(Cl)c3F)ncnc2cc1OCC1C[C@@H]2CN(C)C[C@H]2C1,-50%,-26%,24µM*,x,u,x
COc1cc(C)c(C(=O)NC2C(C)OC(OC3CCC(C)C4C3C=C(C)C3/C(C)=C\CC/C(C)=C/C5(C)C=C(C(=O)O)C(C)CC56OC(=O)/C(=C(\O)C34C)C6=O)C(O)C2(C)O)c(O)c1 (configuration not stated),x,x,-8%[12.6 µM],x,x,x
COc1cc(C2CC(=O)N(Cc3cccc(F)c3)c3ccccc3S2)cc(OC)c1OC (configuration not stated),-69%,-1%,8%,i,20µM*,1%
